Our source for the growth values is PubChem BioAssay (NCI).

About 83,000 compounds went through this panel and 20% of them were active in at least one assay; those are over-represented in the sample as a whole.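 The endpoint reported here, percent growth, reads 100 for growth as untreated, 0 for no net growth and -100 for all cells dead.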 Values without a mark were called inactive. Calls of active or inactive are those of the source. How the source made its calls: active means growth percent below 10; inactive means the rest.

Among the test systems are NCI-H23 lung; NCI-H226 lung; NCI-H322M lung; HOP-62 NSCLC; NCI-H460 lung; HOP-92 NSCLC; NCI-H522 lung; A549/ATCC NSCLC; 786-0 renal; COLO 205 colon.
Common to all, as to experiment: NCI-60 one-dose screen, 48 h (100 = growth as untreated, 0 = no growth, -100 = all killed)
Holding throughout (conditions): 10 µM unless noted

As to `COc1ccc(-c2nc(SCCC(C)C)nc(N/N=C\c3ccccc3O)c2C#N)cc1`, the growth in the assay on NCI-H23 lung is 83.2%; with NCI-H226 lung it was 84.4%; with NCI-H322M lung it was 82.7%; with HOP-62 NSCLC, 92.5%; in the assay on NCI-H460 lung, 59.1%; in the assay on HOP-92 NSCLC, 88.4%. For the same molecule, the growth with NCI-H522 lung is 84.6%; in the assay on A549/ATCC NSCLC, 78.2%; in the assay with 786-0 renal it was 88.9%; in the assay on COLO 205 colon, 96.4%.
Turning to `Cc1cc(C)c2c(-c3nnc(N)s3)cc(=O)oc2c1`, the growth is 96.3% with NCI-H23 lung; 100% in the assay with NCI-H226 lung; 99% in the assay with NCI-H322M lung; 111% in the assay on HOP-62 NSCLC; 103% with NCI-H460 lung; 115% in the assay with HOP-92 NSCLC. For the same molecule, the growth in the assay with NCI-H522 lung was 101%; in the assay on A549/ATCC NSCLC it was 104%; in the assay with 786-0 renal, 99.4%; in the assay with COLO 205 colon it was 116%.
`COc1cccc(-c2nn(-c3ccccc3)cc2-c2ccnc(NCCCNC(=O)c3cccc(C(F)(F)F)c3)c2)c1`: the growth is 27.3% in the assay on NCI-H23 lung; 13.3% with NCI-H226 lung; 75.3% with NCI-H322M lung; 48.3% in the assay on HOP-62 NSCLC; 23.4% with NCI-H460 lung; 9.4% (active) in the assay with HOP-92 NSCLC. Further, the growth in the assay on NCI-H522 lung was 0.301% (active); in the assay with A549/ATCC NSCLC, 8.6% (active); in the assay on 786-0 renal it was 29.8%; in the assay with COLO 205 colon, 9.99% (active).
With `COc1nc(N(C)O)nc(N(C)O)n1`, the growth was 43.9% in the assay with NCI-H23 lung; 49.3% in the assay on NCI-H226 lung; 37.7% with NCI-H322M lung; 26.6% with HOP-62 NSCLC; 8.71% (active) in the assay on NCI-H460 lung; 52.8% in the assay on HOP-92 NSCLC. The growth in the assay on NCI-H522 lung is 56.5%; with A549/ATCC NSCLC, 33.7%; with 786-0 renal, 8.76% (active); with COLO 205 colon, 19.6%.
On to `CN1C(=O)N(C)C2C1NN=c1s/c(=C\c3ccccc3)c(=O)n12` (stereo not given), for which the growth was 64.1% with NCI-H23 lung; 80.2% in the assay with NCI-H226 lung; 59% in the assay on NCI-H322M lung; 46.9% with HOP-62 NSCLC; 17.5% in the assay with NCI-H460 lung; 73.9% in the assay with HOP-92 NSCLC. The growth with NCI-H522 lung was 12.5%; in the assay with A549/ATCC NSCLC it was 39.9%; in the assay with 786-0 renal it was 30.5%; in the assay with COLO 205 colon it was 11.9%.
Consider `COc1cc(/C=C/C(=O)c2ccc(Nc3nc(Nc4ccc(F)cc4)nc(Nc4ccc(Cl)cc4)n3)cc2)cc(OC)c1OC`, for which the growth in the assay with NCI-H23 lung was 26.3%; in the assay on NCI-H226 lung it was 61.1%; in the assay on NCI-H322M lung, 99.6%; in the assay on HOP-62 NSCLC, 82.1%; in the assay with NCI-H460 lung, 55.1%; with HOP-92 NSCLC, 38%. In addition, the growth was 62.2% with NCI-H522 lung, 53.1% with A549/ATCC NSCLC, 66.4% with 786-0 renal and 78.5% in the assay with COLO 205 colon.
On to `N#Cc1c(-c2ccccc2)cc(-c2ccc(Nc3nc(Nc4ccc(F)cc4)nc(Nc4ccc(F)cc4)n3)cc2)nc1N`, for which the growth with NCI-H23 lung was 72.9%; in the assay on NCI-H226 lung, 101%; in the assay on NCI-H322M lung it was 96.2%; in the assay on HOP-62 NSCLC, 80.5%; with NCI-H460 lung, 104%; in the assay on HOP-92 NSCLC it was 46.8%. For the same molecule, the growth was 89% in the assay on NCI-H522 lung, 86.2% with A549/ATCC NSCLC, 83.9% in the assay on 786-0 renal and 81.9% in the assay with COLO 205 colon.
`CN1CCN(CC(=O)Nc2nc(-c3cccc(NS(=O)(=O)c4cccc5c(N(C)C)cccc45)c3)cs2)CC1`: the growth in the assay with NCI-H23 lung is 57.6%; with NCI-H226 lung, 75.2%; in the assay with NCI-H322M lung, 105%; with HOP-62 NSCLC it was 85.9%; with NCI-H460 lung, 55.7%; in the assay with HOP-92 NSCLC it was 57.6%. In addition, the growth is 67.7% with NCI-H522 lung, 72.5% in the assay on A549/ATCC NSCLC, 79.5% in the assay on 786-0 renal and 76.9% with COLO 205 colon.
As for `CCN(CC)CCN1C(=O)c2c(c(C)c3c(oc4cc(O)ccc43)c2C)C1=O`, the growth with NCI-H23 lung was 92.7%; in the assay on NCI-H226 lung it was 29.2%; in the assay with NCI-H322M lung, 89.1%; with HOP-62 NSCLC it was 93.1%; in the assay with NCI-H460 lung, -69% (active); in the assay with HOP-92 NSCLC it was 72.1%. For the same molecule, the growth was -37.1% (active) in the assay on NCI-H522 lung, -65.3% (active) in the assay on A549/ATCC NSCLC, -80.9% (active) with 786-0 renal and 12.8% in the assay on COLO 205 colon.
For the molecule `CC(=O)c1ccc(NCC(=O)Nc2ccccn2)cc1`, the growth is 96.4% in the assay on NCI-H23 lung; 91.3% with NCI-H226 lung; 103% in the assay with NCI-H322M lung; 98.7% with HOP-62 NSCLC; 104% with NCI-H460 lung; 103% with HOP-92 NSCLC. Also, the growth with NCI-H522 lung was 107%; in the assay on A549/ATCC NSCLC it was 104%; in the assay on 786-0 renal, 102%; in the assay on COLO 205 colon it was 103%.
`Cc1ccc(C(=O)CSc2nc(-c3ccc(Br)cc3)c(C#N)c(=O)[nH]2)cc1`: the growth is 92.6% in the assay with NCI-H23 lung; 101% in the assay with NCI-H226 lung; 100% in the assay with NCI-H322M lung; 89.1% in the assay on HOP-62 NSCLC; 102% with NCI-H460 lung; 92.2% in the assay on HOP-92 NSCLC. Moreover, the growth with NCI-H522 lung is 90%; with A549/ATCC NSCLC, 101%; in the assay on 786-0 renal, 98.7%; with COLO 205 colon it was 102%.
As to `Cc1ccc(C(=O)COc2cccc(/C=C3\Oc4ccccc4C3=O)c2)cc1`, the growth is 90.5% in the assay with NCI-H23 lung; 80.9% in the assay with NCI-H226 lung; 101% in the assay on NCI-H322M lung; 97.1% in the assay on HOP-62 NSCLC; 119% in the assay with NCI-H460 lung; 89.8% in the assay on HOP-92 NSCLC. For the same molecule, the growth in the assay on NCI-H522 lung is 78.2%; in the assay with A549/ATCC NSCLC, 96.9%; in the assay on 786-0 renal, 97.6%; in the assay on COLO 205 colon, 115%.
With `Cc1ccccc1NC(=O)N/C(N)=N/c1nc(C)c(C)s1`, the growth in the assay with NCI-H23 lung was 42.7%; with NCI-H226 lung, 60%; in the assay on NCI-H322M lung it was 46.2%; in the assay with HOP-62 NSCLC it was 43.9%; in the assay with NCI-H460 lung it was 10.5%; with HOP-92 NSCLC it was 73.6%. For the same molecule, the growth is 16.3% in the assay with NCI-H522 lung, 40.2% in the assay on A549/ATCC NSCLC, 51.4% in the assay with 786-0 renal and 10.1% with COLO 205 colon.
`O=C1c2cccc(NCCN=Cc3cc([N+](=O)[O-])ccc3O)c2C(=O)c2c(NCCN=Cc3cc([N+](=O)[O-])ccc3O)cccc21`: the growth was 75% in the assay on NCI-H23 lung; 77% with NCI-H226 lung; 77% in the assay on NCI-H322M lung; 55.4% in the assay on HOP-62 NSCLC; 53.4% in the assay with NCI-H460 lung; 62.4% in the assay on HOP-92 NSCLC. Moreover, the growth with NCI-H522 lung is 45%; with A549/ATCC NSCLC, 84.6%; with 786-0 renal, 82.6%; in the assay with COLO 205 colon, 55.9%.
